Screen size: about 5,500 compounds; about 2,000 (36%) were called active. Another 18% or so got no clear call; they are omitted. No stated cut-off is given here; in the data, active means normalized growth mostly below about 0.91 (no sharp cut-off); inconclusive means no clear call, values can overlap the other calls; inactive means mostly above about 0.92. The list shows a part of the results.
Experiment: chemical genetic growth profiling, strain panel (AID 1159580);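 further: tested at 20 µM; growth read once vehicle control cultures reached saturation at 30 °C; 1 = growth at the plate median or of vehicle wells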
Conditions: growth OD

Measured: normalized growth

CC1(C)C=Cc2c(cc3occ(-c4ccc5c(c4)OCO5)c(=O)c3c2O)O1
active: S. cerevisiae deletion strains, locus YBL061C, strain skt5, stronger effect = lower value 0.839 | S. cerevisiae deletion strains, locus YBR023C, strain chs3, stronger effect = lower value 0.884 | S. cerevisiae deletion strains, locus YBR231C, strain swc5, stronger effect = lower value 0.864 | S. cerevisiae deletion strains, locus YCL011C, strain gbp2, stronger effect = lower value 0.897 | S. cerevisiae deletion strains, locus YDR069C, strain doa4, stronger effect = lower value 0.811 | S. cerevisiae deletion strains, locus YDR297W, strain sur2, stronger effect = lower value 0.91 | S. cerevisiae deletion strains, locus YER015W, strain faa2, stronger effect = lower value 0.841 | S. cerevisiae deletion strains, locus YGL086W, strain mad1, stronger effect = lower value 0.922 | S. cerevisiae deletion strains, locus YGL173C, strain kem1, stronger effect = lower value 0.817 | S. cerevisiae deletion strains, locus YGL248W, strain PDE1, stronger effect = lower value 0.883 | S. cerevisiae deletion strains, locus YGL253W, strain hxk2, stronger effect = lower value 0.894 | S. cerevisiae deletion strains, locus YHR027C, strain rpn1, stronger effect = lower value 0.749 | S. cerevisiae deletion strains, locus YJL095W, strain BCK1 (second series), stronger effect = lower value 0.918 | S. cerevisiae deletion strains, locus YLR221C, strain rsa3, stronger effect = lower value 0.897 | S. cerevisiae deletion strains, locus YLR342W, strain FKS1, stronger effect = lower value 0.907 | S. cerevisiae deletion strains, locus YMR058W, strain fet3, stronger effect = lower value 0.676 | S. cerevisiae deletion strains, locus YNL209W, strain ssb2, stronger effect = lower value 0.738 | S. cerevisiae deletion strains, locus YOR070C, strain gyp1, stronger effect = lower value 0.905 | S. cerevisiae deletion strains, locus YPL051W, strain arl3, stronger effect = lower value 0.855 | S. cerevisiae strains, strain wild type, stronger effect = lower value 0.889
inactive: S. cerevisiae deletion strains, locus YAL013W, strain DEP1, stronger effect = lower value 0.996 | S. cerevisiae deletion strains, locus YAL021C, strain ccr4, stronger effect = lower value 0.931 | S. cerevisiae deletion strains, locus YAL026C, strain drs2, stronger effect = lower value 0.995 | S. cerevisiae deletion strains, locus YAL030W, strain snc1, stronger effect = lower value 0.938 | S. cerevisiae deletion strains, locus YBR009C, strain hhf1, stronger effect = lower value 0.982 | S. cerevisiae deletion strains, locus YBR021W, strain FUR4, stronger effect = lower value 1 | S. cerevisiae deletion strains, locus YBR171W, strain sec66, stronger effect = lower value 0.998 | S. cerevisiae deletion strains, locus YBR229C, strain ROT2, stronger effect = lower value 1.01 | S. cerevisiae deletion strains, locus YBR279W, strain paf1, stronger effect = lower value 0.988 | S. cerevisiae deletion strains, locus YCL016C, strain dcc1, stronger effect = lower value 0.994 | S. cerevisiae deletion strains, locus YCL029C, strain bik1, stronger effect = lower value 1 | S. cerevisiae deletion strains, locus YCL061C, strain MRC1, stronger effect = lower value 0.977 | S. cerevisiae deletion strains, locus YCL069W, strain vba3, stronger effect = lower value 0.971 | S. cerevisiae deletion strains, locus YCR088W, strain abp1, stronger effect = lower value 0.995 | S. cerevisiae deletion strains, locus YDL005C, strain med2, stronger effect = lower value 0.998 | S. cerevisiae deletion strains, locus YDL035C, strain GPR1, stronger effect = lower value 0.908 | S. cerevisiae deletion strains, locus YDL040C, strain nat1, stronger effect = lower value 0.991 | S. cerevisiae deletion strains, locus YDL074C, strain BRE1, stronger effect = lower value 1.01 | S. cerevisiae deletion strains, locus YDL101C, strain DUN1, stronger effect = lower value 1.01 | S. cerevisiae deletion strains, locus YDL134C, strain PPH21, stronger effect = lower value 0.923 | S. cerevisiae deletion strains, locus YDL185W, strain tfp1, stronger effect = lower value 1 | S. cerevisiae deletion strains, locus YDL192W, strain arf1, stronger effect = lower value 0.956 | S. cerevisiae deletion strains, locus YDR001C, strain nth1, stronger effect = lower value 0.998 | S. cerevisiae deletion strains, locus YDR101C, strain arx1, stronger effect = lower value 0.983 | S. cerevisiae deletion strains, locus YDR137W, strain rgp1, stronger effect = lower value 1.04 | S. cerevisiae deletion strains, locus YDR159W, strain sac3, stronger effect = lower value 1 | S. cerevisiae deletion strains, locus YDR162C, strain NBP2, stronger effect = lower value 0.976 | S. cerevisiae deletion strains, locus YDR195W, strain ref2 1.01 | S. cerevisiae deletion strains, locus YDR318W, strain mcm21, stronger effect = lower value 0.97 | S. cerevisiae deletion strains, locus YDR334W, strain swr1, stronger effect = lower value 0.95 | S. cerevisiae deletion strains, locus YDR335W, strain msn5, stronger effect = lower value 0.978 | S. cerevisiae deletion strains, locus YDR388W, stronger effect = lower value 0.993 | S. cerevisiae deletion strains, locus YDR392W, strain spt3, stronger effect = lower value 0.873 | S. cerevisiae deletion strains, locus YDR502C, strain sam2, stronger effect = lower value 0.989 | S. cerevisiae deletion strains, locus YEL003W, strain gim4, stronger effect = lower value 0.932 | S. cerevisiae deletion strains, locus YEL037C, strain rad23, stronger effect = lower value 0.977 | S. cerevisiae deletion strains, locus YEL061C, strain CIN8 (second series), stronger effect = lower value 0.98 | S. cerevisiae deletion strains, locus YEL061C, strain CIN8, stronger effect = lower value 0.981 | S. cerevisiae deletion strains, locus YER016W, strain bim1, stronger effect = lower value 0.988 | S. cerevisiae deletion strains, locus YER110C, stronger effect = lower value 1.04 | S. cerevisiae deletion strains, locus YER111C, strain swi4, stronger effect = lower value 0.98 | S. cerevisiae deletion strains, locus YER155C, strain BEM2 (second series), stronger effect = lower value 0.947 | S. cerevisiae deletion strains, locus YER155C, strain BEM2, stronger effect = lower value 1.02 | S. cerevisiae deletion strains, locus YER167W, strain BCK2, stronger effect = lower value 0.967 | S. cerevisiae deletion strains, locus YFR010W, strain ubp6, stronger effect = lower value 0.91 | S. cerevisiae deletion strains, locus YGL078C, strain dbp3, stronger effect = lower value 1.02 | S. cerevisiae deletion strains, locus YGL167C, strain pmr1, stronger effect = lower value 1.01 | S. cerevisiae deletion strains, locus YGL227W, strain vid30, stronger effect = lower value 1.01 | S. cerevisiae deletion strains, locus YGL240W, strain doc1, stronger effect = lower value 1.02 | S. cerevisiae deletion strains, locus YGR078C, strain PAC10, stronger effect = lower value 0.98 | S. cerevisiae deletion strains, locus YGR135W, strain pre9, stronger effect = lower value 0.964 | S. cerevisiae deletion strains, locus YGR252W, strain gcn5, stronger effect = lower value 1.02 | S. cerevisiae deletion strains, locus YHR013C, strain ard1, stronger effect = lower value 0.982 | S. cerevisiae deletion strains, locus YHR030C, strain SLT2, stronger effect = lower value 0.945 | S. cerevisiae deletion strains, locus YHR079C, strain IRE1 (second series), stronger effect = lower value 1.02 | S. cerevisiae deletion strains, locus YHR094C, strain hxt1, stronger effect = lower value 1.03 | S. cerevisiae deletion strains, locus YHR129C, strain ARP1, stronger effect = lower value 0.94 | S. cerevisiae deletion strains, locus YHR142W, strain chs7, stronger effect = lower value 0.936 | S. cerevisiae deletion strains, locus YHR200W, strain rpn10, stronger effect = lower value 0.968 | S. cerevisiae deletion strains, locus YIL066C, strain RNR3, stronger effect = lower value 0.921 | S. cerevisiae deletion strains, locus YIL073C, strain SPO22, stronger effect = lower value 0.886 | S. cerevisiae deletion strains, locus YIL125W, strain kgd1, stronger effect = lower value 1.03 | S. cerevisiae deletion strains, locus YIR030C, strain dcg1, stronger effect = lower value 1.01 | S. cerevisiae deletion strains, locus YJL092W, strain hpr5, stronger effect = lower value 0.983 | S. cerevisiae deletion strains, locus YJL095W, strain BCK1, stronger effect = lower value 0.927 | S. cerevisiae deletion strains, locus YJL115W, strain asf1, stronger effect = lower value 1.01 | S. cerevisiae deletion strains, locus YJL129C, strain trk1, stronger effect = lower value 1.01 | S. cerevisiae deletion strains, locus YJL134W, strain LCB3, stronger effect = lower value 0.998 | S. cerevisiae deletion strains, locus YJL154C, strain vps35, stronger effect = lower value 0.997 | S. cerevisiae deletion strains, locus YJL164C, strain tpk1, stronger effect = lower value 0.967 | S. cerevisiae deletion strains, locus YJL166W, strain qcr8, stronger effect = lower value 0.943 | S. cerevisiae deletion strains, locus YJL168C, strain set2, stronger effect = lower value 1.01 | S. cerevisiae deletion strains, locus YJL187C, strain SWE1 (second series), stronger effect = lower value 0.92 | S. cerevisiae deletion strains, locus YJL187C, strain SWE1, stronger effect = lower value 0.967 | S. cerevisiae deletion strains, locus YJR075W, strain HOC1, stronger effect = lower value 0.996 | S. cerevisiae deletion strains, locus YKL068W, stronger effect = lower value 1.02 | S. cerevisiae deletion strains, locus YKL160W, strain elf1, stronger effect = lower value 1.02 | S. cerevisiae deletion strains, locus YKL190W, strain CNB1, stronger effect = lower value 0.967 | S. cerevisiae deletion strains, locus YKR001C, strain vps1, stronger effect = lower value 0.988 | S. cerevisiae deletion strains, locus YKR026C, strain gcn3, stronger effect = lower value 0.983 | S. cerevisiae deletion strains, locus YKR091W, strain srl3, stronger effect = lower value 0.981 | S. cerevisiae deletion strains, locus YLL001W, strain dnm1, stronger effect = lower value 0.959 | S. cerevisiae deletion strains, locus YLL026W, stronger effect = lower value 0.961 | S. cerevisiae deletion strains, locus YLL041C, strain sdh2, stronger effect = lower value 0.993 | S. cerevisiae deletion strains, locus YLR027C, strain aat2, stronger effect = lower value 0.943 | S. cerevisiae deletion strains, locus YLR039C, strain RIC1, stronger effect = lower value 1.11 | S. cerevisiae deletion strains, locus YLR058C, strain SHM2, stronger effect = lower value 0.933 | S. cerevisiae deletion strains, locus YLR102C, strain apc9, stronger effect = lower value 1.03 | S. cerevisiae deletion strains, locus YLR258W, strain gsy2, stronger effect = lower value 0.963 | S. cerevisiae deletion strains, locus YLR262C, strain YPT6 (second series), stronger effect = lower value 0.945 | S. cerevisiae deletion strains, locus YLR262C, strain YPT6, stronger effect = lower value 1.14 | S. cerevisiae deletion strains, locus YLR268W, strain sec22, stronger effect = lower value 0.943 | S. cerevisiae deletion strains, locus YLR320W, strain mms22, stronger effect = lower value 0.917 | S. cerevisiae deletion strains, locus YLR357W, strain rsc2, stronger effect = lower value 0.905 | S. cerevisiae deletion strains, locus YLR370C, strain arc18, stronger effect = lower value 0.978 | S. cerevisiae deletion strains, locus YLR371W, strain rom2, stronger effect = lower value 0.92 | S. cerevisiae deletion strains, locus YLR384C, strain iki3, stronger effect = lower value 0.976 | S. cerevisiae deletion strains, locus YLR418C, strain cdc73, stronger effect = lower value 1.02 | S. cerevisiae deletion strains, locus YML016C, strain PPZ1, stronger effect = lower value 0.954 | S. cerevisiae deletion strains, locus YML032C, strain rad52, stronger effect = lower value 1 | S. cerevisiae deletion strains, locus YML120C, strain ndi1, stronger effect = lower value 1.01 | S. cerevisiae deletion strains, locus YML124C, strain tub3, stronger effect = lower value 1.02 | S. cerevisiae deletion strains, locus YMR078C, strain ctf18, stronger effect = lower value 1.04 | S. cerevisiae deletion strains, locus YMR125W, strain sto1, stronger effect = lower value 1.01 | S. cerevisiae deletion strains, locus YMR129W, stronger effect = lower value 0.993 | S. cerevisiae deletion strains, locus YMR205C, strain PFK2, stronger effect = lower value 0.971 | S. cerevisiae deletion strains, locus YMR223W, strain ubp8, stronger effect = lower value 0.959 | S. cerevisiae deletion strains, locus YMR231W, strain pep5, stronger effect = lower value 0.975 | S. cerevisiae deletion strains, locus YMR263W, strain SAP30, stronger effect = lower value 1 | S. cerevisiae deletion strains, locus YMR307W, strain GAS1, stronger effect = lower value 0.946 | S. cerevisiae deletion strains, locus YNL067W, strain RPL9B, stronger effect = lower value 0.995 | S. cerevisiae deletion strains, locus YNL071W, strain lat1, stronger effect = lower value 0.986 | S. cerevisiae deletion strains, locus YNL233W, strain BNI4, stronger effect = lower value 0.881 | S. cerevisiae deletion strains, locus YNL248C, strain rpa49, stronger effect = lower value 0.963 | S. cerevisiae deletion strains, locus YNL250W, strain rad50, stronger effect = lower value 1.06 | S. cerevisiae deletion strains, locus YNL271C, strain bni1, stronger effect = lower value 1 | S. cerevisiae deletion strains, locus YNL298W, strain CLA4, stronger effect = lower value 1.01 | S. cerevisiae deletion strains, locus YNL307C, strain MCK1, stronger effect = lower value 1.02 | S. cerevisiae deletion strains, locus YNL322C, strain KRE1 (second series), stronger effect = lower value 0.999 | S. cerevisiae deletion strains, locus YNR049C, strain mso1, stronger effect = lower value 0.991 | S. cerevisiae deletion strains, locus YNR052C, strain pop2, stronger effect = lower value 1 | S. cerevisiae deletion strains, locus YOL012C, strain htz1 0.804 | S. cerevisiae deletion strains, locus YOL147C, strain pex11, stronger effect = lower value 1.01 | S. cerevisiae deletion strains, locus YOR001W, strain rrp6, stronger effect = lower value 0.93 | S. cerevisiae deletion strains, locus YOR061W, strain CKA2, stronger effect = lower value 0.924 | S. cerevisiae deletion strains, locus YOR069W, strain VPS5, stronger effect = lower value 0.96 | S. cerevisiae deletion strains, locus YOR080W, strain dia2, stronger effect = lower value 0.963 | S. cerevisiae deletion strains, locus YOR083W, strain WHI5, stronger effect = lower value 0.928 | S. cerevisiae deletion strains, locus YOR106W, strain vam3, stronger effect = lower value 0.907 | S. cerevisiae deletion strains, locus YOR136W, strain idh2, stronger effect = lower value 1.03 | S. cerevisiae deletion strains, locus YOR144C, strain elg1, stronger effect = lower value 1.02 | S. cerevisiae deletion strains, locus YOR184W, strain ser1, stronger effect = lower value 0.971 | S. cerevisiae deletion strains, locus YOR265W, strain rbl2, stronger effect = lower value 0.947 | S. cerevisiae deletion strains, locus YOR270C, strain vph1, stronger effect = lower value 0.952 | S. cerevisiae deletion strains, locus YOR290C, strain snf2, stronger effect = lower value 0.981 | S. cerevisiae deletion strains, locus YOR316C, strain cot1, stronger effect = lower value 1.02 | S. cerevisiae deletion strains, locus YPL055C, strain LGE1, stronger effect = lower value 0.871 | S. cerevisiae deletion strains, locus YPL078C, strain atp4, stronger effect = lower value 1.02 | S. cerevisiae deletion strains, locus YPL106C, strain sse1, stronger effect = lower value 0.901 | S. cerevisiae deletion strains, locus YPL240C, strain hsp82, stronger effect = lower value 0.989 | S. cerevisiae deletion strains, locus YPR119W, strain clb2, stronger effect = lower value 1.04 | S. cerevisiae deletion strains, locus YPR141C, strain kar3, stronger effect = lower value 1.02 | S. cerevisiae deletion strains, locus YPR163C, strain tif3, stronger effect = lower value 1.02 | S. cerevisiae deletion strains, locus YPR167C, strain met16, stronger effect = lower value 0.967 | S. cerevisiae deletion strains, strain wtn01, stronger effect = lower value 0.952
